From PubChem BioAssay
Entries with a potency or affinity are not part of this list. Calls of active or inactive are those of the source. Unless noted, the limit is not given here; nearly all actives have IC50 up to about 0.98 µM.

What follows are molecules tested against Calcium-dependent protein kinase 1 (Plasmodium falciparum (isolate 3D7)) (UniProt P62344) (assay: PfCDPK1 kinase inhibitors, biochemical, TCAMS library (AID 1159585;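 also: inhibitors leave more ATP so luminescence rises with inhibition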)). Conditions: recombinant PfCDPK1, Kinase-Glo ATP depletion luminescence.
Sequence of Calcium-dependent protein kinase 1 (Plasmodium falciparum (isolate 3D7)) (P62344 whole entry, looked up): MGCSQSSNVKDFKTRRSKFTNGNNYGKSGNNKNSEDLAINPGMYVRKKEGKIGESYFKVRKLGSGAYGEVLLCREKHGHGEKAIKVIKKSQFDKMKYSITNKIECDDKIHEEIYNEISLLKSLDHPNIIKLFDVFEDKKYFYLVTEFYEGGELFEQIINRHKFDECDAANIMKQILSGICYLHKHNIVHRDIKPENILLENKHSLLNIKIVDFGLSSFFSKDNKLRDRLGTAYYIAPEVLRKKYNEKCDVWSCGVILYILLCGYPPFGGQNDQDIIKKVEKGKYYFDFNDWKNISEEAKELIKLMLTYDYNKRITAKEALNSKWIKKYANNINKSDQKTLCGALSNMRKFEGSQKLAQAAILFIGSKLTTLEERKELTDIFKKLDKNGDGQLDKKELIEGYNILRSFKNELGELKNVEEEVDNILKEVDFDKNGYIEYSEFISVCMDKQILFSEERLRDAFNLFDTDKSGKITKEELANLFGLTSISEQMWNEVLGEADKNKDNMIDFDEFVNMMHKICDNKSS

outcome, inactive:
O=C(Nc1ccc(-c2nc3ccccc3[nH]2)cc1)c1ccc(-c2cccc([N+](=O)[O-])c2)o1
Cc1cc(Nc2ccc(C(C)(C)C)cc2)c2[nH]ncc2n1
O=S(=O)(NCCN1CCCC1)c1ccc(-c2ccc(CNCc3ccsc3)cc2)cc1
CCCCN(CCCC)Cc1cc2ccccc2cc1O
Cc1cccc2[nH]c(-c3ccc(-c4cccc(NC(=O)C(C)CN5CCN(C)CC5)c4)cc3)nc12 (stereo not given)
COc1ccc2nccc(NN=Cc3ccc(F)cc3)c2c1
CN1C(C)(C)CC(NC(=O)c2ccc(-c3nc4cc(Cl)c(Cl)cc4[nH]3)cc2)CC1(C)C
COc1ccc(CNCCCCCNCc2ccc(Cl)c(Cl)c2)cc1Cl
COc1c(C2CCN(CCCCNC(=O)c3cc(-c4ccc(Cl)cc4)sc3C)CC2)ccc2c1CCCC2
COc1cc2c(c(OC)c1[N+](=O)[O-])C=CC1(O2)N(C)c2ccc([N+](=O)[O-])cc2C1(C)C (stereo not given)
COc1ccc2nc(C)cc(NN=Cc3ccccc3F)c2c1
Cc1noc(C)c1-c1ccc2c(Nc3ccc([N+](=O)[O-])cc3)c(C(N)=O)cnc2c1
CCOC(=O)c1ccc(NC(=O)Nc2cccc(-c3ccc(-c4nc5c(C)cccc5[nH]4)s3)c2)cc1
Cc1ccc(NS(=O)(=O)c2cccs2)cc1-c1cccc(C(=O)Nc2ccc(F)cc2)c1
Clc1ccc(Nc2nc(NCc3ccccc3)nc(N/N=C/c3ccccn3)n2)cc1
O=C1CCCN1CCCNCc1ccc(-c2ccc(-c3nc4ccc(F)cc4[nH]3)cc2)cc1
O=C(Nc1cccc(CN2CCCN(Cc3ccccc3)CC2)c1)c1ccc(-c2ccccc2)cc1
O=[N+]([O-])c1cccc(CNCC2CCN(CCc3ccccc3)CC2)c1
O=C(NC1CC1)c1ccc(N2CCC(Cc3ccccc3)CC2)c([N+](=O)[O-])c1
O=C(CCNc1ccnc(NCC2CCCCC2)n1)Nc1ccccc1
c1ccc(CNCc2cccc(-c3cccc(-c4nc5ccccc5[nH]4)c3)c2)cc1
C[C@]12CC3CC(Nc4nc(N5CCOCC5)nc5ccccc45)(C1)C[C@@](C)(C3)C2
COc1cc2nc(N(C)Cc3cccc(I)c3)nc(N)c2cc1OC
c1ccc2c(c1)ncn2-c1ccnc(Nc2ccncc2)n1
FC(F)(F)c1ccc(CNC2CCN(CC3CCCCC3)CC2)cc1
Cc1cc(NCC(c2ccccc2)c2ccccc2)nc(NCc2ccc(C(F)(F)F)cc2)n1
COc1ccc(NC(=O)C2c3ccccc3C(=O)N(C3CCCC3)C2c2cccs2)cc1 (stereo not given)
COc1cc(C(=O)N2CCN(C(C)C)CC2)ccc1CN(C)CCCCN1CCN(c2cccc(Cl)c2Cl)CC1
CC1(C)N=C(N)N=C(N)N1OCc1cccc(Cl)c1Cl
O=C(NC1CC1)c1ccc(N2CCCCN2CCc2ccccc2)c(C(F)(F)F)c1
O=C(NCCCCN1CCC(c2ccc3ccccc3c2O)CC1)c1ccc(NC(=O)c2ccc(Cl)cc2)cc1
CN(C)CCOc1ccc2c(c1)OC(C)(C)C=C2c1cccc2ccccc12
Oc1cccc2c1CC(NCc1ccccc1)CC2 (stereo not given)
C=CCc1cccc(C)c1OCCCON1C(N)=NC(N)=NC1(C)C
COc1cccc2c(NCc3ccccc3)nc(NCCCN3CCCCC3C)nc12 (stereo not given)
O=C(Nc1cccc(-c2csc(-c3nc4ccccc4[nH]3)c2)c1)c1ccncc1
CCCc1cc(Cc2cnc(N)nc2N)cc(OCCCCCC(=O)O)c1OC
CCOc1cc(C=NNc2nc3ccccc3[nH]2)ccc1OCc1ccc([N+](=O)[O-])cc1
Cc1nnc(-c2ccc3ccccc3c2)c2cn(-c3cccc([N+](=O)[O-])c3)nc12
CC(C)(C)c1ccc(CN2CCC(CNC(=O)c3cc(-c4ccccc4C(F)(F)F)cs3)C2)cc1 (stereo not given)

These molecules were tested against Plasmodium falciparum protein kinase 6 (PK6, PF3D7_1337100) (UniProt Q8IDW1) (assay: PfPK6 kinase inhibitors, biochemical, TCAMS library (AID 1159586; call rule not given here)). Conditions: recombinant PfPK6, Kinase-Glo ATP depletion luminescence.
Sequence of Plasmodium falciparum protein kinase 6 (PK6, PF3D7_1337100) (Q8IDW1 1-305): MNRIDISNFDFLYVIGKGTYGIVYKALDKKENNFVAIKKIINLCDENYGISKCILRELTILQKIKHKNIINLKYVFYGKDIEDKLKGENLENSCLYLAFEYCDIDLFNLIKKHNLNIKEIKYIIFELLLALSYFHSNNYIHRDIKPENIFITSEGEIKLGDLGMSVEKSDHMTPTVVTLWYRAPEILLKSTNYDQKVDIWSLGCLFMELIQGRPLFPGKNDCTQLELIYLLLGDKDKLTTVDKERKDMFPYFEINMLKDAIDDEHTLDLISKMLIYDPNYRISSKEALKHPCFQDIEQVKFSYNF

outcome, inactive:
O=C(Nc1ccc(-c2nc3ccccc3[nH]2)cc1)c1ccc(-c2cccc([N+](=O)[O-])c2)o1
Cc1cc(Nc2ccc(C(C)(C)C)cc2)c2[nH]ncc2n1
O=S(=O)(NCCN1CCCC1)c1ccc(-c2ccc(CNCc3ccsc3)cc2)cc1
CCCCN(CCCC)Cc1cc2ccccc2cc1O
Cc1cccc2[nH]c(-c3ccc(-c4cccc(NC(=O)C(C)CN5CCN(C)CC5)c4)cc3)nc12 (stereo not given)
COc1ccc2nccc(NN=Cc3ccc(F)cc3)c2c1
CN1C(C)(C)CC(NC(=O)c2ccc(-c3nc4cc(Cl)c(Cl)cc4[nH]3)cc2)CC1(C)C
COc1ccc(CNCCCCCNCc2ccc(Cl)c(Cl)c2)cc1Cl
COc1c(C2CCN(CCCCNC(=O)c3cc(-c4ccc(Cl)cc4)sc3C)CC2)ccc2c1CCCC2
COc1cc2c(c(OC)c1[N+](=O)[O-])C=CC1(O2)N(C)c2ccc([N+](=O)[O-])cc2C1(C)C (stereo not given)
COc1ccc2nc(C)cc(NN=Cc3ccccc3F)c2c1
Cc1noc(C)c1-c1ccc2c(Nc3ccc([N+](=O)[O-])cc3)c(C(N)=O)cnc2c1
CCOC(=O)c1ccc(NC(=O)Nc2cccc(-c3ccc(-c4nc5c(C)cccc5[nH]4)s3)c2)cc1
Cc1ccc(NS(=O)(=O)c2cccs2)cc1-c1cccc(C(=O)Nc2ccc(F)cc2)c1
Clc1ccc(Nc2nc(NCc3ccccc3)nc(N/N=C/c3ccccn3)n2)cc1
O=C1CCCN1CCCNCc1ccc(-c2ccc(-c3nc4ccc(F)cc4[nH]3)cc2)cc1
O=C(Nc1cccc(CN2CCCN(Cc3ccccc3)CC2)c1)c1ccc(-c2ccccc2)cc1
O=[N+]([O-])c1cccc(CNCC2CCN(CCc3ccccc3)CC2)c1
O=C(NC1CC1)c1ccc(N2CCC(Cc3ccccc3)CC2)c([N+](=O)[O-])c1
O=C(CCNc1ccnc(NCC2CCCCC2)n1)Nc1ccccc1
c1ccc(CNCc2cccc(-c3cccc(-c4nc5ccccc5[nH]4)c3)c2)cc1
C[C@]12CC3CC(Nc4nc(N5CCOCC5)nc5ccccc45)(C1)C[C@@](C)(C3)C2
COc1cc2nc(N(C)Cc3cccc(I)c3)nc(N)c2cc1OC
c1ccc2c(c1)ncn2-c1ccnc(Nc2ccncc2)n1
FC(F)(F)c1ccc(CNC2CCN(CC3CCCCC3)CC2)cc1
Cc1cc(NCC(c2ccccc2)c2ccccc2)nc(NCc2ccc(C(F)(F)F)cc2)n1
COc1ccc(NC(=O)C2c3ccccc3C(=O)N(C3CCCC3)C2c2cccs2)cc1 (stereo not given)
COc1cc(C(=O)N2CCN(C(C)C)CC2)ccc1CN(C)CCCCN1CCN(c2cccc(Cl)c2Cl)CC1
CC1(C)N=C(N)N=C(N)N1OCc1cccc(Cl)c1Cl
O=C(NC1CC1)c1ccc(N2CCCCN2CCc2ccccc2)c(C(F)(F)F)c1
O=C(NCCCCN1CCC(c2ccc3ccccc3c2O)CC1)c1ccc(NC(=O)c2ccc(Cl)cc2)cc1
CN(C)CCOc1ccc2c(c1)OC(C)(C)C=C2c1cccc2ccccc12
Oc1cccc2c1CC(NCc1ccccc1)CC2 (stereo not given)
C=CCc1cccc(C)c1OCCCON1C(N)=NC(N)=NC1(C)C
COc1cccc2c(NCc3ccccc3)nc(NCCCN3CCCCC3C)nc12 (stereo not given)
O=C(Nc1cccc(-c2csc(-c3nc4ccccc4[nH]3)c2)c1)c1ccncc1
CCCc1cc(Cc2cnc(N)nc2N)cc(OCCCCCC(=O)O)c1OC
CCOc1cc(C=NNc2nc3ccccc3[nH]2)ccc1OCc1ccc([N+](=O)[O-])cc1
Cc1nnc(-c2ccc3ccccc3c2)c2cn(-c3cccc([N+](=O)[O-])c3)nc12
CC(C)(C)c1ccc(CN2CCC(CNC(=O)c3cc(-c4ccccc4C(F)(F)F)cs3)C2)cc1 (stereo not given)
